# Screening data: PubChem BioAssay, National Center for Advancing Translational Sciences (NCATS)
# This is a sample that favours compounds with a hit; in the whole collection about 2.5% have one here.
# Cruzain Triton – inhibitors of Trypanosoma cruzi cruzain with detergent | purified cruzain, Z-FR-AMC fluorescence, 0.01% Triton | Potency, µM, usual class: inhibitors | hit rate 0.43% among 200,000 | AID 1478; note: nearly all actives have a fitted effect of over 40% in size
# Target sequence (P25779 123-467 limits assumed): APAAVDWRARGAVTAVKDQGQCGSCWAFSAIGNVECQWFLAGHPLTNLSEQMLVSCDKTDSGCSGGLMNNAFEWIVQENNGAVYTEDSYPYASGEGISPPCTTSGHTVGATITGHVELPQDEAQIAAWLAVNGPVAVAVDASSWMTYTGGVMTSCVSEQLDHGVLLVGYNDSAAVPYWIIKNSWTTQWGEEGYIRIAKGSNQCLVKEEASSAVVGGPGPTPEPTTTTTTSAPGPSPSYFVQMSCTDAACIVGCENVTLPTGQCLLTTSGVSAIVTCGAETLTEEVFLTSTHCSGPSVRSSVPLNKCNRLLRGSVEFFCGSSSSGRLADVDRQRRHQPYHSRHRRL
#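 Detergent-containing run (0.01% Triton X-100) in acetate buffer pH 5.5 with 5 mM DTT: enzyme at 1.5 nM final, 15 min compound preincubation at room temperature, then 2 uM Z-FR-AMC substrate. Activity taken as 60 s fluorescence increase at 360/450 nm.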
# Cruzain inh noDet – cruzain (T. cruzi) inhibition without detergent. AID 1476. Potency, µM, hits mostly inhibitors. hit rate 2.3% among 200,000. P25779. purified cruzain, Z-FR-AMC fluorescence, no detergent; note: nearly all actives have a fitted effect of over 40% in size
#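 Detergent-free condition (0.00005% Triton X-100) in acetate buffer pH 5.5 with DTT. 1.5 nM enzyme and compound were pre-mixed 15 min, then 2 uM Z-FR-AMC substrate added; reaction progress from fluorescence change between first and third reads (60 s).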
# Numbers stand for hits; 0 = inactive; ? = inconclusive. Calls come from the whole dose curve; as a rule, active = well fitted curve in the direction sought with a large enough effect; inconclusive = small, poorly fitted or top-dose-only effect, or another doubt; inactive = no such curve, though single readings can be large; an effect the other way counts as inactive or inconclusive.
SMILES,Cruzain Triton,Cruzain inh noDet
Cc1cc(-c2csc(N)n2)c(C)n1CCc1ccccc1,0,4µM
CC1CN(c2oc(Cc3cccc4ccccc34)nc2C#N)CC(C)O1 (centres undefined),0,?
CN1CCc2nc(SCC(=O)Nc3cccc(F)c3)c(C#N)c(-c3cccs3)c2C1,0,20µM
COc1ccc(NC(=O)Cn2c(=O)n(Cc3ccc(C(=O)NCc4ccccc4Cl)cc3)c(=O)c3ccccc32)cc1OC,0,0
Cc1ccc(/C=C(\NC(=O)c2ccccc2)C(=O)NC(Cc2ccccc2)C(=O)O)cc1 (centres undefined),0,0
COc1cc(C(=O)Nc2nc(-c3cc(C)ccc3C)c(C)s2)ccc1OCC(=O)Nc1ccc(F)cc1,0,20µM
COc1ccc(/C=C\c2onc(C)c2S(=O)(=O)N2CCC(C(=O)Nc3cccc(C)c3C)CC2)cc1,0,0
Cc1ccc(Cl)cc1N1CCN(C(c2ccc(F)cc2)c2nnc(-c3ccccc3)o2)CC1 (centres undefined),0,6.31µM
CCC(=O)Nc1ccc(CC)cc1-c1nc2ccccc2n(CC(=O)Nc2cccc(Cl)c2)c1=O,0,0
Cc1cc2nc(-c3cc(NC(=O)c4cc5ccccc5o4)ccc3Cl)oc2cc1C,0,12.6µM
Cc1nc2ccccc2cc1C[N+]12CN3CN(CN(C3)C1)C2,0,0
CN(C)c1nc(-c2ccc3c(c2)OCO3)nc2ccccc12,0,0
CCOC(=O)c1ccc2c(c1)N(Cc1ccc(F)cc1Cl)C(=O)c1ccccc1S2(=O)=O,0,10µM
COc1ccc(-c2noc(-c3ccc(NC(C)c4ccccc4)c([N+](=O)[O-])c3)n2)cc1OC (centres undefined),0,13µM
CC1(C)OCC(CSC2=C(SCC3COC(C)(C)O3)C(=O)c3ncccc3C2=O)O1 (centres undefined),16µM,?
Cc1cccc(OCCCSc2nc(-c3ccc(C(C)(C)C)cc3)nc3cc(=O)[nH]n23)c1C,0,10µM
O=C(Nc1cc(-c2nc3ccccc3o2)ccc1Cl)c1sc2c([N+](=O)[O-])cccc2c1Cl,0,0
Cc1ccccc1CN1c2ccccc2-c2nc(SCC(=O)Nc3cc(F)ccc3F)ncc2S1(=O)=O,0,0
COc1ccccc1NS(=O)(=O)c1cc(NC(=O)Nc2ccc(Cl)cc2Cl)ccc1N1CCCCC1,0,5µM
CCOC(=O)COc1ccc2nsnc2c1Cl,0,0
CCCOc1ccc(/C=N/Nc2ccccc2[N+](=O)[O-])c(OCCC)c1,0,?
Cc1c(/C=N/NC(=O)c2ccc(O)cc2)c2ccccn2c1C(=O)c1ccc(F)cc1,0,?
Cc1ccc2cc(CN(Cc3ccc4c(c3)OCO4)Cc3nnnn3Cc3ccco3)c(=O)[nH]c2c1,0,0
O=C(O)/C=C\C(=O)Nc1ccc2c(c1)C(=O)c1cc(F)ccc1-2,0,0
COc1cccc([C@@H]2Oc3ccc(Br)cc3C[C@H]2OC(=O)Nc2ccc(C)c(Br)c2)c1,0,0
SMILES,Cruzain Triton,Cruzain inh noDet
COc1ccc(NC(=O)CSc2nnc(NC(=O)Nc3ccccc3)s2)cc1OC,0,0
C=CCn1c(SCC(=O)NCc2ccco2)nc2sc3c(c2c1=O)CCCC3,0,0
Cc1sc2nc(CN3CCCC3)nc(N3CCN(S(=O)(=O)c4cccs4)CC3)c2c1C,0,16µM
Oc1ccc(Nc2nc(-c3ccc(Cl)cc3)nc3ccccc23)cc1,0,?
Cc1cc(C)cc(NC(=O)C2CCN(S(=O)(=O)c3cccc(-c4noc(C)n4)c3)CC2)c1,0,0
COc1ccc(/C=C(/CC(=O)Nc2ccccc2)c2nc3ccccc3s2)cc1,0,?
COc1cccc(NC(=O)/C(C#N)=C\c2cn(Cc3ccc(C)cc3)c3ccccc23)c1,0,7.9µM
Cc1cc(NC(=O)c2cc(Cl)ccc2Cl)ccc1-c1cc2ccccc2oc1=O,0,0
Cc1c(-c2nsc(NC(=O)c3cccs3)n2)nnn1-c1ccc(Cl)cc1,0,?
Cc1cccc(C2=NN(c3ccc(Br)cc3)[C@@H](C(=O)N3CCOC3=O)[C@@H]2c2ccccc2)c1,0,17.8µM
Cc1nc(N)sc1-c1csc(Nc2ccc(Cl)cn2)n1,28µM,16µM
C/C(=N\NC(=O)CSCc1ccc(Cl)cc1)c1ccc(NC(=O)c2ccccc2)cc1,0,25µM
COc1cc(OC)cc(-c2nc3ccccc3c(=O)n2OC(=O)c2ccccc2C)c1,0,0
COc1ccccc1C(=O)Nc1ccc2oc(-c3cccc4c(Br)cccc34)nc2c1,0,1.26µM
Cc1c(C(=O)NCC2COc3ccccc3O2)oc2ccc(S(=O)(=O)N3CC(C)CC(C)C3)cc12 (centres undefined),0,20µM
CC(C)N(C(=O)CSc1nn2c(=O)c(C(C)(C)C)nnc2s1)c1ccccc1,0,0
COc1cc(/C=C\C(=O)N2CCC=CC2=O)cc(OC)c1OC,0,0
Cc1cc(C)cc(NC(=O)C(=O)NCCc2sc(-c3cccc(F)c3)nc2C)c1,0,0
CCOc1ccc2nc(SCC(=O)N3c4ccccc4Sc4ccccc43)sc2c1,0,?
O=C(Nc1ccc(NC(=S)NC(=O)c2cccs2)cc1)c1ccccc1,0,0
COc1ccccc1N1CCN(C(=O)CCS(=O)(=O)c2cc(Br)cc3c2N(C(=O)C2CC2)CC3)CC1,0,?
CCOc1ccccc1NC(=O)CSc1nc2c(oc3ccccc32)c(=O)n1C(C)C,0,0
Cn1c(C(=O)NCCCN2CCOCC2)cc2c(=O)n(C)c3ccccc3c21,0,0
COC(=O)N[C@@H](c1ccc(Br)cc1)C(C(=O)OC)C(=O)OC,0,0
COc1ccc(/C=C/C(=O)Oc2ccc(/C=N\NC(=O)c3ccc(F)cc3)cc2)cc1,0,7.9µM
SMILES,Cruzain Triton,Cruzain inh noDet
CCOc1ccc(-c2nn(-c3ccccc3)cc2/C=C2\SC(N)=NC2=O)cc1C,0,0
COc1ccc(C(NC(=O)c2ccc(-c3ccccc3)cc2)c2ccccc2)cc1 (centres undefined),0,7.9µM
CCOc1ccc(NC(=O)C2CC(=O)N(CC)C(=Nc3ccc4c(c3)OCO4)S2)cc1 (centres undefined),0,0
O=C(CSc1ncc2c(n1)-c1ccc(Cl)cc1N(Cc1ccccc1)S2(=O)=O)Nc1ccc(F)c(F)c1,0,0
Cc1cc(NC(=O)c2ccc(N(C)S(=O)(=O)c3ccccc3)cc2)no1,0,0
C=CCN(c1ccccc1OC)S(=O)(=O)c1cccc(C(=O)OCC(=O)c2c[nH]c3ccccc23)c1,0,0
Cc1ccc(C)c(CN2C(=O)c3ccccc3S(=O)(=O)c3ccc(C(=O)Nc4ccccc4C(F)(F)F)cc32)c1,0,?
Cc1cccc(C)c1NC(=O)Cn1c(=O)n(Cc2ccco2)c(=O)c2ccc(C(=O)NC3CCCC3)cc21,0,0
O=C(Nc1ccc(F)cc1F)c1cc2ccc3cccnc3c2[nH]1,0,25µM
O=S(=O)(c1ccc(F)cc1)N1CCC(n2c(C(F)(F)F)nc3cccnc32)CC1,0,0
C[n+]1c(/C=C\c2ccc(O)c3ncccc23)[se]c2ccccc21,0,0
CC1=NOC(=O)/C1=C\c1ccc(-c2cccc(Cl)c2)o1,0,?
O=C1N=C(N2CCN(c3cccc4ccccc34)CC2)S/C1=C/c1cccs1,0,20µM
COc1ccc(Oc2ncc3nc(C)c(=O)n(Cc4cccs4)c3n2)cc1,0,0
CC1(C)CC(=O)c2cc(-c3nc(-c4ccc(Br)cc4)cs3)c(=O)n(-c3ccccc3)c2C1,0,0
COc1ccc2cc3cc(C(=O)N4CCN(Cc5ccc6c(c5)OCO6)CC4)oc3nc2c1,32µM,0
Nc1nc(-c2ccccc2)cc(-c2ccccc2O)n1,0,0
COc1ccc(S(=O)(=O)N2CCCCC2)cc1NS(=O)(=O)c1cc(Cl)ccc1Cl,0,20µM
CCN1CCCC1CNC(=O)c1cc(NC(C)=O)c(N(C)C)cc1OC (centres undefined),0,0
COc1cccc(-n2cc(C(=O)NCCc3cccc(C)c3)c3ccccc3c2=O)c1,0,0
